In PubChem BioAssay (NCI):
Where “and” joins values, the source holds several entries; their conditions need not be identical. Equal entries are not always repeated. The panel holds about 83,000 compounds, 20% with a hit somewhere; the sample as a whole holds those more often.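 Single-dose data. Exposure time 48 hours. Values below 10 considered active.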 Calls of active or inactive are those of the source.

Assays:
Assay in all cases: NCI-60 one-dose screen, 48 h (100 = growth as untreated, 0 = no growth, -100 = all killed)
Conditions in all cases: 10 µM unless noted
[1] = test system: DU-145 prostate
[2] = test system: K-562 leukemia
[3] = test system: MALME-3M melanoma
[4] = test system: MDA-MB-231 breast
[5] = test system: RXF 393 renal
[6] = test system: SF-268 CNS
[7] = test system: SF-295 CNS
[8] = test system: SF-539 CNS
[9] = test system: UACC-257 melanoma
[10] = test system: M14 melanoma

Measured: growth

COc1ccc(/C=C/C(=O)c2cc3c(N)c(C(=O)Nc4ccccc4Cl)sc3nc2C)cc1
inactive: [1] 46.3% | [2] 38.9% | [3] 21% | [4] 33.8% | [6] 53.3% | [7] 48.5% | [8] 36.2% | [9] 63.8% | [10] 12.1%
active: [5] -3.54%

CC1=C2[C@@H](CC1)[C@]1(C)O[C@@](C3CC3)(C[C@H]1OC(=O)CO)[C@H]2OC(=O)/C=C/c1ccccc1
inactive: [1] 105% | [2] 79.4% | [3] 90.9% | [4] 81.2% | [5] 38.4% | [6] 41% | [7] 100% | [8] 109% | [9] 92.1% | [10] 96.4%

S=c1nc(CS)[nH]c2ccccc12
inactive: [1] 108% | [2] 104% | [3] 86.6% | [4] 82.8% | [5] 109% | [6] 92.4% | [7] 94.6% | [8] 94.7% | [9] 95.9% | [10] 98.2%

CCOC(=O)n1cc(-c2nonc2-c2cn(C)c3ccc(OC)cc23)c2cc(F)ccc21
inactive: [1] 92.7% | [2] 67.7% | [3] 81.9% | [4] 71.4% | [5] 89.6% | [6] 83.1% | [7] 60.8% | [8] 86.1% | [9] 74.5% | [10] 83.9%

CC(=O)N1N=C(c2ccc(F)cc2)CC1c1sc(N(C)Cc2ccccc2)nc1Cl (stereo not given)
inactive: [1] 103% | [2] 75.1% | [3] 102% | [4] 101% | [5] 101% | [6] 87.1% | [7] 97.6% | [8] 104% | [9] 118% | [10] 95.2%

C=CCOc1ccc(/C=C2\SC(=S)N(CCc3ccc(O)cc3)C2=O)cc1
inactive: [1] 98.3% | [2] 62.1% | [3] 101% | [4] 90.2% | [5] 114% | [6] 91.4% | [7] 91.1% | [8] 82.7% | [9] 92.6% | [10] 103%

CN1C(=O)/C(=C/c2ccc(C(=O)Nc3ncc(Cc4ccccc4Cl)s3)cc2)SC1=S
inactive: [1] 73% | [2] 71.8% | [3] 62.2% | [4] 56.7% | [5] 69.1% | [6] 80.9% | [7] 58.4% | [8] 77% | [9] 89.3% | [10] 42.1%

Cc1n(Cc2ccc3ccccc3c2)c(Cl)c(Cl)[n+]1Cc1ccc2ccccc2c1
active: [2] 9.4% | [3] -0.456% | [9] -13.6%
inactive: [1] 48.3% | [4] 10.6% | [5] 43.3% | [6] 34.9% | [7] 67.8% | [8] 54.4% | [10] 10.9%

NCCOCCOc1ccccc1
inactive: [1] 101% | [2] 108% | [3] 97.8% | [4] 114% | [5] 124% | [6] 97.8% | [7] 103% | [8] 108% | [9] 106% | [10] 102%

Cc1cccc(-c2nnc(SCC(=O)Nc3ncc(Cc4ccccc4)s3)n2N2C(=O)CSC2=S)c1
inactive: [1] 43.3% | [2] 77.6% | [3] 20.6% | [4] 10% | [5] 54.7% | [6] 78.3% | [7] 77.7% | [8] 36.6% | [9] 64.4% | [10] 51.1%

N#CC1C(=O)c2ccccc2C1c1ccccc1 (stereo not given)
inactive: [1] 109% and 104% | [2] 120% and 101% | [3] 96% and 106% | [4] 104% and 120% | [5] 94.7% and 124% | [6] 104% and 101% | [7] 96% and 109% | [8] 110% and 107% | [9] 113% and 99.1% | [10] 104% and 105%

O=C1C(Nc2ccc(Cl)cc2)=C(I)C(=O)c2ncccc21
inactive: [1] 13.6% | [5] 41.7% | [6] 28.9% | [7] 75.2% | [9] 40.2%
active: [2] 8.51% | [3] -46.5% | [4] -46.4% | [8] 7.82% | [10] -3.93%

Cc1nc2sc(C(=O)Nc3cccc4ncccc34)c(N)c2cc1C(C)O (stereo not given)
inactive: [1] 109% | [2] 28.8% | [3] 74.5% | [4] 76.1% | [5] 70.1% | [6] 87.7% | [7] 59.8% | [8] 82.4% | [9] 75.9% | [10] 62%

CCN(CC)CCOc1ccc(/C(=C(\Cl)c2ccccc2)c2ccccc2)cc1
inactive: [1] 74.6% and 103% | [6] 62.8% and 103%
-5.76% (active) and 29.9% (inactive): [8]
-57.9% (active) and 45.8% (inactive): [9]
1.62% (active) and 26.1% (inactive): [4]
-36.2% (active) and 43.3% (inactive): [10]
active: [3] -18.7% | [5] -58.3% and -26.6% | [7] -23.1%
-2.92% (active) and 28% (inactive): [2]

COc1cc(/C=C2\CCC/C(=C\c3cc(CN4CCCC4)c(O)c(OC)c3)C2=O)cc(CN2CCCC2)c1O
active: [1] 2.36%
inactive: [2] 11.1% | [3] 81.6% | [4] 12.5% | [5] 10.6% | [6] 35.3% | [7] 62.5% | [8] 23% | [9] 86.6% | [10] 19.6%

CC(=O)c1c(C)nc(SCC(=O)Nc2ccc(Cl)cc2)n1-c1ccc(Cl)cc1
inactive: [1] 106% | [2] 83% | [3] 90.8% | [4] 82% | [5] 67.3% | [6] 92.5% | [7] 91.3% | [8] 95.8% | [9] 94.5% | [10] 98.4%

O=c1c(/C=C/c2ccco2)nnc2sc(Nc3ccc(Cl)cc3)nn12
inactive: [1] 111% | [2] 97.9% | [3] 100% | [4] 96.4% | [5] 114% | [6] 103% | [7] 105% | [8] 90.6% | [9] 104% | [10] 101%

C=CCN1C=CC(=O)[C@H](O[Si](C)(C)C(C)(C)C)[C@@H]1/C=C/c1ccccc1
active: [1] -59.1% [100 µM] | [2] 4.18% [100 µM] | [3] -57.5% [100 µM] | [4] -68.3% [100 µM] | [5] -45.5% [100 µM] | [6] -58.2% [100 µM] | [7] -66.7% [100 µM] | [8] -82.7% [100 µM] | [9] -75.9% [100 µM] | [10] -78.6% [100 µM]

CCCCCCCCn1ccc2cc(NC(=O)CN3CCN(c4nc(C)cc(N5CCCCC5)n4)CC3)ccc21
inactive: [1] 95.2% | [2] 56% | [3] 112% | [4] 85.7% | [5] 86.9% | [6] 93.3% | [7] 103% | [8] 105% | [9] 115% | [10] 90.6%

COc1ccc(/C=C2/C(=O)N=C3N2NC(c2ccccc2)=CN3c2ccccc2)cc1
inactive: [1] 114% | [2] 108% | [3] 102% | [4] 107% | [5] 89.7% | [6] 98.5% | [7] 103% | [8] 94.8% | [9] 108% | [10] 98.3%

C=C(CNCCO)[C@@H]1CC[C@]2(CO)CC[C@]3(C)[C@H](CC[C@@H]4[C@@]5(C)CCC(NCCc6ccc(O)cc6)C(C)(C)[C@@H]5CC[C@]43C)[C@@H]12 (stereo not given in full)
active: [1] -84.1% | [2] -57.3% | [3] -86.8% | [4] -80% | [5] -85.7% | [6] -74.8% | [7] -85.4% | [8] -93.6% | [9] -86.3% | [10] -91.6%

CCN(CC)CC(=O)Nc1ccc2ncnc(Nc3ccc(Oc4cccc(F)c4)c(Cl)c3)c2c1
inactive: [1] 57% | [3] 45.2% | [4] 49.3% | [5] 43.2% | [6] 58.8% | [7] 87.2% | [8] 83.5% | [9] 67.2%
active: [2] 2.08% | [10] -33.8%
